Measured values published in PubChem BioAssay AID1159580 (chemical genetic matrix, 2015).
Several values for one entry are separate records, joined by “and”; a condition that tells them apart may be missing. Equal entries are not always repeated. The whole screen tested about 5,500 compounds, of which about 2,000 (36%) were called active. Another 18% or so got no clear call; they are omitted. Cut-off read from the data, not from the text of the source: active = normalized growth mostly below about 0.91 (no sharp cut-off); inconclusive = no clear call, values can overlap the other calls; inactive = mostly above about 0.92. Some of the results follow.

Test: chemical genetic growth profiling, strain panel (AID 1159580);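 note: tested at 20 µM; growth read once vehicle control cultures reached saturation at 30 °C; 1 = growth at the plate median or of vehicle wells; lower values mean less growth of the strain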
Conditions: S. cerevisiae deletion strains, growth OD

Measured: normalized growth

COC(=O)C[C@H]1C(C)(C)C(=O)[C@@H]2CC3=C4CC(=O)O[C@@H](c5ccoc5)[C@]4(C)CCC3[C@@]1(C)C2=O (stereo not given in full)
inactive: locus YAL021C, strain ccr4, stronger effect = lower value 0.972 | locus YAL026C, strain drs2, stronger effect = lower value 0.983 | locus YAL030W, strain snc1, stronger effect = lower value 1 | locus YBL061C, strain skt5, stronger effect = lower value 0.997 | locus YBR009C, strain hhf1, stronger effect = lower value 0.987 | locus YBR021W, strain FUR4, stronger effect = lower value 0.986 | locus YBR023C, strain chs3, stronger effect = lower value 1 | locus YBR171W, strain sec66, stronger effect = lower value 0.992 | locus YBR229C, strain ROT2, stronger effect = lower value 1 | locus YBR231C, strain swc5, stronger effect = lower value 1.01 | locus YBR279W, strain paf1, stronger effect = lower value 0.993 | locus YCL011C, strain gbp2, stronger effect = lower value 1 | locus YCL016C, strain dcc1, stronger effect = lower value 0.996 | locus YCL029C, strain bik1, stronger effect = lower value 0.998 | locus YCL061C, strain MRC1, stronger effect = lower value 0.988 | locus YCL069W, strain vba3, stronger effect = lower value 0.987 | locus YCR088W, strain abp1, stronger effect = lower value 0.988 | locus YDL005C, strain med2, stronger effect = lower value 0.975 | locus YDL035C, strain GPR1, stronger effect = lower value 1.01 | locus YDL040C, strain nat1, stronger effect = lower value 0.995 | locus YDL074C, strain BRE1, stronger effect = lower value 1.02 | locus YDL101C, strain DUN1, stronger effect = lower value 1.01 | locus YDL134C, strain PPH21, stronger effect = lower value 1.01 | locus YDL185W, strain tfp1, stronger effect = lower value 1.02 | locus YDL192W, strain arf1, stronger effect = lower value 1.01 | locus YDR001C, strain nth1, stronger effect = lower value 0.982 | locus YDR069C, strain doa4, stronger effect = lower value 0.982 | locus YDR101C, strain arx1, stronger effect = lower value 0.993 | locus YDR137W, strain rgp1, stronger effect = lower value 0.867 | locus YDR159W, strain sac3, stronger effect = lower value 0.999 | locus YDR162C, strain NBP2, stronger effect = lower value 1 | locus YDR195W, strain ref2 0.972 | locus YDR297W, strain sur2, stronger effect = lower value 0.996 | locus YDR318W, strain mcm21, stronger effect = lower value 1.01 | locus YDR334W, strain swr1, stronger effect = lower value 0.986 | locus YDR335W, strain msn5, stronger effect = lower value 0.985 | locus YDR388W, stronger effect = lower value 1.01 | locus YDR392W, strain spt3, stronger effect = lower value 0.989 | locus YDR502C, strain sam2, stronger effect = lower value 1 | locus YEL003W, strain gim4, stronger effect = lower value 0.996 | locus YEL037C, strain rad23, stronger effect = lower value 0.985 | locus YEL061C, strain CIN8 (second series), stronger effect = lower value 0.985 | locus YEL061C, strain CIN8, stronger effect = lower value 1 | locus YER015W, strain faa2, stronger effect = lower value 1 | locus YER016W, strain bim1, stronger effect = lower value 0.996 | locus YER110C, stronger effect = lower value 1.01 | locus YER111C, strain swi4, stronger effect = lower value 0.985 | locus YER155C, strain BEM2 (second series), stronger effect = lower value 1 | locus YER155C, strain BEM2, stronger effect = lower value 0.997 | locus YER167W, strain BCK2, stronger effect = lower value 1 | locus YFR010W, strain ubp6, stronger effect = lower value 0.978 | locus YGL078C, strain dbp3, stronger effect = lower value 1.02 | locus YGL086W, strain mad1, stronger effect = lower value 0.982 | locus YGL167C, strain pmr1, stronger effect = lower value 0.995 | locus YGL173C, strain kem1, stronger effect = lower value 0.994 | locus YGL227W, strain vid30, stronger effect = lower value 1 | locus YGL240W, strain doc1, stronger effect = lower value 1.02 | locus YGL248W, strain PDE1, stronger effect = lower value 1.01 | locus YGL253W, strain hxk2, stronger effect = lower value 0.995 | locus YGR078C, strain PAC10, stronger effect = lower value 1.01 | locus YGR135W, strain pre9, stronger effect = lower value 1.02 | locus YGR229C, strain SMI1, stronger effect = lower value 1.01 | locus YGR252W, strain gcn5, stronger effect = lower value 1.03 | locus YHR013C, strain ard1, stronger effect = lower value 0.977 | locus YHR027C, strain rpn1, stronger effect = lower value 0.974 | locus YHR030C, strain SLT2, stronger effect = lower value 1.01 and 0.964 | locus YHR079C, strain IRE1 (second series), stronger effect = lower value 1 | locus YHR079C, strain IRE1, stronger effect = lower value 0.976 | locus YHR094C, strain hxt1, stronger effect = lower value 1.01 | locus YHR129C, strain ARP1, stronger effect = lower value 0.999 | locus YHR142W, strain chs7, stronger effect = lower value 0.996 | locus YHR200W, strain rpn10, stronger effect = lower value 1 | locus YIL066C, strain RNR3, stronger effect = lower value 1.01 | locus YIL073C, strain SPO22, stronger effect = lower value 1.06 | locus YIL125W, strain kgd1, stronger effect = lower value 1.01 | locus YIR030C, strain dcg1, stronger effect = lower value 1.01 | locus YJL092W, strain hpr5, stronger effect = lower value 0.993 | locus YJL095W, strain BCK1 (second series), stronger effect = lower value 0.992 | locus YJL095W, strain BCK1, stronger effect = lower value 1.02 and 0.974 | locus YJL115W, strain asf1, stronger effect = lower value 0.978 | locus YJL129C, strain trk1, stronger effect = lower value 0.971 | locus YJL134W, strain LCB3, stronger effect = lower value 1.01 | locus YJL154C, strain vps35, stronger effect = lower value 0.983 | locus YJL164C, strain tpk1, stronger effect = lower value 1 | locus YJL166W, strain qcr8, stronger effect = lower value 1.01 | locus YJL168C, strain set2, stronger effect = lower value 1.01 | locus YJL187C, strain SWE1 (second series), stronger effect = lower value 1.02 | locus YJL187C, strain SWE1, stronger effect = lower value 0.991 | locus YJR066W, strain TOR1, stronger effect = lower value 0.918 | locus YKL009W, strain mrt4, stronger effect = lower value 0.999 | locus YKL068W, stronger effect = lower value 1.01 | locus YKL085W, strain MDH1 (second series), stronger effect = lower value 0.995 | locus YKL085W, strain MDH1, stronger effect = lower value 0.995 | locus YKL160W, strain elf1, stronger effect = lower value 0.996 | locus YKL190W, strain CNB1, stronger effect = lower value 1.01 | locus YKR001C, strain vps1, stronger effect = lower value 1.02 | locus YKR026C, strain gcn3, stronger effect = lower value 0.994 | locus YKR091W, strain srl3, stronger effect = lower value 0.992 | locus YLL001W, strain dnm1, stronger effect = lower value 0.983 | locus YLL026W, stronger effect = lower value 0.991 | locus YLL041C, strain sdh2, stronger effect = lower value 0.991 | locus YLR027C, strain aat2, stronger effect = lower value 0.998 | locus YLR039C, strain RIC1, stronger effect = lower value 0.988 | locus YLR058C, strain SHM2, stronger effect = lower value 1 | locus YLR102C, strain apc9, stronger effect = lower value 1.01 | locus YLR113W, strain HOG1, stronger effect = lower value 1.01 | locus YLR221C, strain rsa3, stronger effect = lower value 0.998 | locus YLR258W, strain gsy2, stronger effect = lower value 0.988 | locus YLR262C, strain YPT6 (second series), stronger effect = lower value 0.912 | locus YLR268W, strain sec22, stronger effect = lower value 1 | locus YLR320W, strain mms22, stronger effect = lower value 1.01 | locus YLR330W, strain CHS5, stronger effect = lower value 1 | locus YLR342W, strain FKS1, stronger effect = lower value 0.998 | locus YLR357W, strain rsc2, stronger effect = lower value 1.01 | locus YLR370C, strain arc18, stronger effect = lower value 0.988 | locus YLR371W, strain rom2, stronger effect = lower value 1.01 | locus YLR384C, strain iki3, stronger effect = lower value 0.993 | locus YLR418C, strain cdc73, stronger effect = lower value 1.03 | locus YML016C, strain PPZ1, stronger effect = lower value 0.998 | locus YML032C, strain rad52, stronger effect = lower value 0.997 | locus YML120C, strain ndi1, stronger effect = lower value 0.995 | locus YML124C, strain tub3, stronger effect = lower value 1.01 | locus YMR058W, strain fet3, stronger effect = lower value 0.981 | locus YMR078C, strain ctf18, stronger effect = lower value 1.02 | locus YMR125W, strain sto1, stronger effect = lower value 0.982 | locus YMR129W, stronger effect = lower value 0.998 | locus YMR205C, strain PFK2, stronger effect = lower value 0.988 | locus YMR223W, strain ubp8, stronger effect = lower value 0.999 | locus YMR231W, strain pep5, stronger effect = lower value 0.98 | locus YMR307W, strain GAS1, stronger effect = lower value 0.96 | locus YNL067W, strain RPL9B, stronger effect = lower value 1.02 | locus YNL071W, strain lat1, stronger effect = lower value 0.989 | locus YNL183C, strain NPR1, stronger effect = lower value 0.963 | locus YNL209W, strain ssb2, stronger effect = lower value 0.996 | locus YNL233W, strain BNI4, stronger effect = lower value 1.03 | locus YNL248C, strain rpa49, stronger effect = lower value 0.982 | locus YNL250W, strain rad50, stronger effect = lower value 0.998 | locus YNL271C, strain bni1, stronger effect = lower value 1.01 | locus YNL298W, strain CLA4, stronger effect = lower value 1.03 | locus YNL307C, strain MCK1, stronger effect = lower value 1.01 | locus YNL322C, strain KRE1 (second series), stronger effect = lower value 0.996 | locus YNR049C, strain mso1, stronger effect = lower value 0.987 | locus YNR052C, strain pop2, stronger effect = lower value 1.01 | locus YOL012C, strain htz1 0.887 | locus YOL147C, strain pex11, stronger effect = lower value 1.01 | locus YOR001W, strain rrp6, stronger effect = lower value 0.985 | locus YOR061W, strain CKA2, stronger effect = lower value 1 | locus YOR069W, strain VPS5, stronger effect = lower value 1 | locus YOR070C, strain gyp1, stronger effect = lower value 0.991 | locus YOR080W, strain dia2, stronger effect = lower value 0.995 | locus YOR083W, strain WHI5, stronger effect = lower value 0.996 | locus YOR106W, strain vam3, stronger effect = lower value 0.991 | locus YOR136W, strain idh2, stronger effect = lower value 1.01 | locus YOR144C, strain elg1, stronger effect = lower value 1 | locus YOR184W, strain ser1, stronger effect = lower value 1 | locus YOR231W, strain MKK1, stronger effect = lower value 0.979 | locus YOR265W, strain rbl2, stronger effect = lower value 0.987 | locus YOR270C, strain vph1, stronger effect = lower value 0.941 | locus YOR290C, strain snf2, stronger effect = lower value 1 | locus YOR316C, strain cot1, stronger effect = lower value 1.01 | locus YPL051W, strain arl3, stronger effect = lower value 0.992 | locus YPL078C, strain atp4, stronger effect = lower value 0.987 | locus YPL106C, strain sse1, stronger effect = lower value 1.04 | locus YPL240C, strain hsp82, stronger effect = lower value 0.998 | locus YPL256C, strain CLN2, stronger effect = lower value 0.97 | locus YPR119W, strain clb2, stronger effect = lower value 1.01 | locus YPR141C, strain kar3, stronger effect = lower value 1.01 | locus YPR163C, strain tif3, stronger effect = lower value 1.01 | locus YPR167C, strain met16, stronger effect = lower value 1.01 | strain wtn01, stronger effect = lower value 0.981
